# From PubChem BioAssay (NCI)
# The panel holds about 79,000 compounds, 15% with a hit somewhere; the sample as a whole holds those more often. Calls of active or inactive are those of the source. Rule as the data show it: active = growth inhibition above about 70%; inactive = the rest.
# Experiment: NCI Yeast Anticancer Drug Screen. Data for the sgs1 strain (AID 173);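 also: 0% = growth of vehicle-only control cultures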
# Details: S. cerevisiae sgs1 mutant, at 11.0 µM, active compounds read high
# How it was run: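 Each compound was added to cultures of the altered yeast strain. Growth was recorded, and inhibition was derived by comparison with vehicle controls.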
row,Structure (SMILES),growth inhibition
1,S=C(S)NN1CCOCC1,39% (inactive)
2,COC(=O)C1=C(C)NC(C)=C(C(=O)OCCCN2CCC(c3ccccc3)(c3ccccc3)CC2)C1c1cccc([N+](=O)[O-])c1 (stereo unspecified),97% (active)
3,c1ccc2c(c1)Oc1cccc3cccc-2c13,13% (inactive)
4,CN(C)CCOc1ccc2c(c1)C/C(=C/c1ncc([N+](=O)[O-])n1C)C2=O,65% (inactive)
5,Clc1ccccc1C1OC1c1ccccc1Cl (stereo unspecified),-81% (inactive)
6,O=[N+]([O-])c1cc(CCl)ccc1CCl,79% (active)
7,O=C1C=CC(=O)c2c(O)c(Nc3ccc(OC(F)(F)F)cc3)c(Cl)c(O)c21,58% (inactive)
8,S=c1[nH]nc(Nc2ccc(Cl)cc2)s1,2% (inactive)
9,Cn1ccnc1Oc1ccc(Cl)cc1,15% (inactive)
10,O=C1c2ccccc2-c2nc3ccccc3nc21,-57% (inactive)
11,CCCCCCCCCCCCCCCCCCNC,-27% (inactive)
12,Oc1ccc(NCn2c(=S)sc3ccccc32)cc1,4% (inactive)
13,O=C1C2CC[C@@H]3C(=O)C(Cl)(Cl)[C@@H]3CCC2C1(Cl)Cl (stereo partly specified),33% (inactive)
14,CC[n+]1ccc2c(C)c3[nH]c4ccc(O)cc4c3c(C)c2c1,43% (inactive)
15,Cc1ccc(-n2cc(-c3ccc(Cl)cc3)c(C#N)c2N)cc1,2% (inactive)
16,CC(=O)[O][Bi]([c]1ccccc1)[c]1ccccc1,46% (inactive)
17,CC1=C(SCCO)C(=O)c2ccccc2C1=O,7% (inactive)

row,Structure (SMILES),growth inhibition
1,C/C(=N\O)C1CC2C=C(C#N)C1N(Cc1ccccc1)C2 (stereo unspecified),4% (inactive)
2,Nc1nc(-c2cccnc2)cc(-c2cc(-c3cccnc3)nc(N)n2)n1,-4% (inactive)
3,CC(C)=CC(=O)O[C@@H]1CC(C)(C)CC2C3=CCC4[C@]56CC[C@](O)(OC5)C(C)(C)C6CC[C@@]4(C)C3(C)CC[C@]21C(=O)O (stereo partly specified),83% (active)
4,CCC(C)COC(=O)c1ccc(N=Cc2ccc(C=Nc3ccc(C(=O)OCC(C)CC)cc3)cc2)cc1 (stereo unspecified),2% (inactive)
5,Oc1cccc2c(Cl)ccnc12,99% (active)
6,O=C(O)c1cccc(-c2c3ccc(=O)cc-3oc3cc(O)ccc23)c1,44% (inactive)
7,CN(CCc1ccccn1)c1ccc2c(c1)Cc1ccccc1-2,88% (active)
8,Cc1cc(S(=O)(=O)/N=C(/NN)NNc2cccc(C(F)(F)F)n2)c(S)cc1Cl,-2% (inactive)
9,Nc1ccccc1CC(O)C(=O)O (stereo unspecified),14% (inactive)
10,O=C(O)C1CCCCC1c1c2ccc(=O)c(O)c-2oc2c(O)c(O)ccc12 (stereo unspecified),-16% (inactive)
11,Cc1ccc2ccc(O)cc2c1,-38% (inactive)
12,COC(=O)c1ccc(NCC2=CC(=O)C=CC2=O)cc1O,76% (active)
13,C(CCSC1=NCCN1)CSC1=NCCN1 (tested in a mixture with another compound),86% (active)
14,N#Cc1c(N)[nH]c2ccc(Sc3ccccc3)cc12,23% (inactive)
15,CCNc1nnc(CSc2nc(-c3ccccc3)c(-c3ccccc3)[nH]2)s1,18% (inactive)
16,CC[C@@]1(O)C(=O)OCc2c1cc1n(c2=O)Cc2cc3c(N)cccc3nc2-1,5% (inactive)

# Same assay, conditions: S. cerevisiae sgs1 mutant, at 33.0 µM, active compounds read high
row,Structure (SMILES),growth inhibition
1,S=C(S)NN1CCOCC1,54% (inactive)
2,COC(=O)C1=C(C)NC(C)=C(C(=O)OCCCN2CCC(c3ccccc3)(c3ccccc3)CC2)C1c1cccc([N+](=O)[O-])c1 (stereo unspecified),98% (active)
3,c1ccc2c(c1)Oc1cccc3cccc-2c13,39% (inactive)
4,CN(C)CCOc1ccc2c(c1)C/C(=C/c1ncc([N+](=O)[O-])n1C)C2=O,70% (active)
5,Clc1ccccc1C1OC1c1ccccc1Cl (stereo unspecified),-38% (inactive)
6,O=[N+]([O-])c1cc(CCl)ccc1CCl,96% (active)
7,O=C1C=CC(=O)c2c(O)c(Nc3ccc(OC(F)(F)F)cc3)c(Cl)c(O)c21,62% (inactive)
8,S=c1[nH]nc(Nc2ccc(Cl)cc2)s1,37% (inactive)
9,Cn1ccnc1Oc1ccc(Cl)cc1,83% (active)
10,O=C1c2ccccc2-c2nc3ccccc3nc21,-19% (inactive)
11,CCCCCCCCCCCCCCCCCCNC,-16% (inactive)
12,Oc1ccc(NCn2c(=S)sc3ccccc32)cc1,69% (inactive)
13,O=C1C2CC[C@@H]3C(=O)C(Cl)(Cl)[C@@H]3CCC2C1(Cl)Cl (stereo partly specified),51% (inactive)
14,CC[n+]1ccc2c(C)c3[nH]c4ccc(O)cc4c3c(C)c2c1,0% (inactive)
15,Cc1ccc(-n2cc(-c3ccc(Cl)cc3)c(C#N)c2N)cc1,10% (inactive)
16,CC(=O)[O][Bi]([c]1ccccc1)[c]1ccccc1,88% (active)
17,CC1=C(SCCO)C(=O)c2ccccc2C1=O,40% (inactive)

row,Structure (SMILES),growth inhibition
1,C/C(=N\O)C1CC2C=C(C#N)C1N(Cc1ccccc1)C2 (stereo unspecified),9% (inactive)
2,Nc1nc(-c2cccnc2)cc(-c2cc(-c3cccnc3)nc(N)n2)n1,-6% (inactive)
3,CC(C)=CC(=O)O[C@@H]1CC(C)(C)CC2C3=CCC4[C@]56CC[C@](O)(OC5)C(C)(C)C6CC[C@@]4(C)C3(C)CC[C@]21C(=O)O (stereo partly specified),95% (active)
4,CCC(C)COC(=O)c1ccc(N=Cc2ccc(C=Nc3ccc(C(=O)OCC(C)CC)cc3)cc2)cc1 (stereo unspecified),7% (inactive)
5,Oc1cccc2c(Cl)ccnc12,96% (active)
6,O=C(O)c1cccc(-c2c3ccc(=O)cc-3oc3cc(O)ccc23)c1,83% (active)
7,CN(CCc1ccccn1)c1ccc2c(c1)Cc1ccccc1-2,87% (active)
8,Cc1cc(S(=O)(=O)/N=C(/NN)NNc2cccc(C(F)(F)F)n2)c(S)cc1Cl,-1% (inactive)
9,Nc1ccccc1CC(O)C(=O)O (stereo unspecified),83% (active)
10,O=C(O)C1CCCCC1c1c2ccc(=O)c(O)c-2oc2c(O)c(O)ccc12 (stereo unspecified),33% (inactive)
11,Cc1ccc2ccc(O)cc2c1,-19% (inactive)
12,COC(=O)c1ccc(NCC2=CC(=O)C=CC2=O)cc1O,97% (active)
13,C(CCSC1=NCCN1)CSC1=NCCN1 (tested in a mixture with another compound),99% (active)
14,N#Cc1c(N)[nH]c2ccc(Sc3ccccc3)cc12,95% (active)
15,CCNc1nnc(CSc2nc(-c3ccccc3)c(-c3ccccc3)[nH]2)s1,71% (active)
16,CC[C@@]1(O)C(=O)OCc2c1cc1n(c2=O)Cc2cc3c(N)cccc3nc2-1,5% (inactive)
